Results from PubChem BioAssay (EPA / NIEHS).
Activity calls are given as the source filed them. Rule for the calls: active = hit-call score of the fitted dose curve at least 0.9, where 1 is the maximum; inactive = score below 0.9.

Key:
[1] = CEETOX_H295R_PROG: CeeTox H295R High-throughput Steroidogenesis Assay for Progesterone (PROG) (AID 2283442); settings: actives raise or lower the signal;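 for AC50: human H295R adrenal cells primed with 10 µM forskolin before dosing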
Outline: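 Steps: seed H295R cells and let them adhere overnight; prime 48 h with 10 uM forskolin; dose with compound in DMSO at 0.1% final for 48 h; extract medium steroids with MTBE; measure progesterone by LC-MS/MS. MTT viability was run in the same wells.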

[2] = read-out: Tumor necrosis factor receptor superfamily member 6 (Homo sapiens) (UniProt P25445); test: LTEA_HepaRG_FAS: Life Technologies and Expression Analysis (LTEA) Assay for Fas cell surface death receptor (FAS) using HepaRG (AID 2283447); settings: mRNA level, 48 h; actives raise or lower the signal
Outline: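 FAS transcript level was measured by TaqMan qRT-PCR against three housekeeping genes after 48 h chemical exposure. Cells were HepaRG, 0.5% DMSO vehicle, with a top concentration of 100 uM and half-log dilutions over eight points, in duplicate.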

[3] = read-out: Fatty acid synthase (Homo sapiens) (UniProt P49327); test: LTEA_HepaRG_FASN: Life Technologies and Expression Analysis (LTEA) Assay for Fatty Acid Synthase (FASN) using HepaRG (AID 2283448); settings: mRNA level, 48 h; actives raise or lower the signal;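 for AC50: differentiated human HepaRG liver cells in serum-free induction medium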
Outline: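 Differentiated HepaRG cells in serum-free induction medium exposed 48 h in duplicate to eight half-log concentrations, top 100 uM, 0.5% DMSO. FASN mRNA by qRT-PCR normalised to ACTB, GAPDH, POLR2A; bidirectional fit versus DMSO.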

[4] = read-out: Cyclin D2 (CCND2), CCND2 (gene 894); test: LTEA_HepaRG_CCND2: Life Technologies and Expression Analysis (LTEA) Assay for Cyclin D2 (CCND2) using HepaRG (AID 2283449); settings: mRNA level, 48 h; actives raise or lower the signal
Outline: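 Read-out is CCND2 mRNA level measured by qRT-PCR in human HepaRG liver cells and normalised to three housekeeping genes. Chemicals were applied for 48 h at up to 100 uM, with gain or loss fitted relative to 0.5% DMSO.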

[5] = read-out: Cyclin Dependent Kinase Inhibitor 1A (CDKN1A), CDKN1A (gene 1026); test: LTEA_HepaRG_CDKN1A: Life Technologies and Expression Analysis (LTEA) Assay for Cyclin Dependent Kinase Inhibitor 1A (CDKN1A) using HepaRG (AID 2283450); settings: mRNA level, 48 h; actives raise or lower the signal
Outline: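 Read-out is CDKN1A mRNA by TaqMan qRT-PCR, normalized to three housekeeping genes and fitted in both directions against the DMSO baseline. Human HepaRG cells were treated 48 h with test chemicals up to 100 uM in half-log steps, 0.5% DMSO.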

[6] = CEETOX_H295R_CORTIC: CeeTox H295R High-throughput Steroidogenesis Assay for Corticosterone (CORTIC) (AID 2283437); settings: actives raise or lower the signal;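 note: corticosterone secreted into medium quantified by mass spectrometry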;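 for AC50: human H295R adrenal cells prestimulated with forskolin before chemical exposure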
Outline: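 Corticosterone secreted into medium is measured by reverse-phase HPLC with tandem MS following liquid-liquid extraction. Cells are forskolin-stimulated (10 uM, 48 h) before 48 h test exposure; activity fitted in both directions against DMSO.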

[7] = CEETOX_H295R_DOC: CeeTox H295R High-throughput Steroidogenesis Assay for DOC (AID 2283439); settings: actives raise or lower the signal
Outline: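 H295R cells prestimulated 48 h with 10 uM forskolin, then exposed 48 h to test chemical (0.1% DMSO final). Medium 11-deoxycorticosterone measured by HPLC-MS/MS after MTBE extraction; bidirectional fit vs DMSO, viability checked by MTT in same wells.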

[8] = CEETOX_H295R_CORTISOL: CeeTox H295R High-throughput Steroidogenesis Assay for Cortisol (AID 2283438); settings: actives raise or lower the signal;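 note: cortisol secreted into medium quantified by LC-MS/MS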
Outline: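 Forskolin-primed H295R cells (10 uM, 48 h) treated 48 h with test chemical in 0.1% DMSO. Cortisol in medium quantified by MTBE extraction and HPLC-MS/MS; bidirectional fit vs DMSO, MTT viability in same wells.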

Measured: AC50

Sequence of Fatty acid synthase (Homo sapiens) (P49327 whole entry, looked up): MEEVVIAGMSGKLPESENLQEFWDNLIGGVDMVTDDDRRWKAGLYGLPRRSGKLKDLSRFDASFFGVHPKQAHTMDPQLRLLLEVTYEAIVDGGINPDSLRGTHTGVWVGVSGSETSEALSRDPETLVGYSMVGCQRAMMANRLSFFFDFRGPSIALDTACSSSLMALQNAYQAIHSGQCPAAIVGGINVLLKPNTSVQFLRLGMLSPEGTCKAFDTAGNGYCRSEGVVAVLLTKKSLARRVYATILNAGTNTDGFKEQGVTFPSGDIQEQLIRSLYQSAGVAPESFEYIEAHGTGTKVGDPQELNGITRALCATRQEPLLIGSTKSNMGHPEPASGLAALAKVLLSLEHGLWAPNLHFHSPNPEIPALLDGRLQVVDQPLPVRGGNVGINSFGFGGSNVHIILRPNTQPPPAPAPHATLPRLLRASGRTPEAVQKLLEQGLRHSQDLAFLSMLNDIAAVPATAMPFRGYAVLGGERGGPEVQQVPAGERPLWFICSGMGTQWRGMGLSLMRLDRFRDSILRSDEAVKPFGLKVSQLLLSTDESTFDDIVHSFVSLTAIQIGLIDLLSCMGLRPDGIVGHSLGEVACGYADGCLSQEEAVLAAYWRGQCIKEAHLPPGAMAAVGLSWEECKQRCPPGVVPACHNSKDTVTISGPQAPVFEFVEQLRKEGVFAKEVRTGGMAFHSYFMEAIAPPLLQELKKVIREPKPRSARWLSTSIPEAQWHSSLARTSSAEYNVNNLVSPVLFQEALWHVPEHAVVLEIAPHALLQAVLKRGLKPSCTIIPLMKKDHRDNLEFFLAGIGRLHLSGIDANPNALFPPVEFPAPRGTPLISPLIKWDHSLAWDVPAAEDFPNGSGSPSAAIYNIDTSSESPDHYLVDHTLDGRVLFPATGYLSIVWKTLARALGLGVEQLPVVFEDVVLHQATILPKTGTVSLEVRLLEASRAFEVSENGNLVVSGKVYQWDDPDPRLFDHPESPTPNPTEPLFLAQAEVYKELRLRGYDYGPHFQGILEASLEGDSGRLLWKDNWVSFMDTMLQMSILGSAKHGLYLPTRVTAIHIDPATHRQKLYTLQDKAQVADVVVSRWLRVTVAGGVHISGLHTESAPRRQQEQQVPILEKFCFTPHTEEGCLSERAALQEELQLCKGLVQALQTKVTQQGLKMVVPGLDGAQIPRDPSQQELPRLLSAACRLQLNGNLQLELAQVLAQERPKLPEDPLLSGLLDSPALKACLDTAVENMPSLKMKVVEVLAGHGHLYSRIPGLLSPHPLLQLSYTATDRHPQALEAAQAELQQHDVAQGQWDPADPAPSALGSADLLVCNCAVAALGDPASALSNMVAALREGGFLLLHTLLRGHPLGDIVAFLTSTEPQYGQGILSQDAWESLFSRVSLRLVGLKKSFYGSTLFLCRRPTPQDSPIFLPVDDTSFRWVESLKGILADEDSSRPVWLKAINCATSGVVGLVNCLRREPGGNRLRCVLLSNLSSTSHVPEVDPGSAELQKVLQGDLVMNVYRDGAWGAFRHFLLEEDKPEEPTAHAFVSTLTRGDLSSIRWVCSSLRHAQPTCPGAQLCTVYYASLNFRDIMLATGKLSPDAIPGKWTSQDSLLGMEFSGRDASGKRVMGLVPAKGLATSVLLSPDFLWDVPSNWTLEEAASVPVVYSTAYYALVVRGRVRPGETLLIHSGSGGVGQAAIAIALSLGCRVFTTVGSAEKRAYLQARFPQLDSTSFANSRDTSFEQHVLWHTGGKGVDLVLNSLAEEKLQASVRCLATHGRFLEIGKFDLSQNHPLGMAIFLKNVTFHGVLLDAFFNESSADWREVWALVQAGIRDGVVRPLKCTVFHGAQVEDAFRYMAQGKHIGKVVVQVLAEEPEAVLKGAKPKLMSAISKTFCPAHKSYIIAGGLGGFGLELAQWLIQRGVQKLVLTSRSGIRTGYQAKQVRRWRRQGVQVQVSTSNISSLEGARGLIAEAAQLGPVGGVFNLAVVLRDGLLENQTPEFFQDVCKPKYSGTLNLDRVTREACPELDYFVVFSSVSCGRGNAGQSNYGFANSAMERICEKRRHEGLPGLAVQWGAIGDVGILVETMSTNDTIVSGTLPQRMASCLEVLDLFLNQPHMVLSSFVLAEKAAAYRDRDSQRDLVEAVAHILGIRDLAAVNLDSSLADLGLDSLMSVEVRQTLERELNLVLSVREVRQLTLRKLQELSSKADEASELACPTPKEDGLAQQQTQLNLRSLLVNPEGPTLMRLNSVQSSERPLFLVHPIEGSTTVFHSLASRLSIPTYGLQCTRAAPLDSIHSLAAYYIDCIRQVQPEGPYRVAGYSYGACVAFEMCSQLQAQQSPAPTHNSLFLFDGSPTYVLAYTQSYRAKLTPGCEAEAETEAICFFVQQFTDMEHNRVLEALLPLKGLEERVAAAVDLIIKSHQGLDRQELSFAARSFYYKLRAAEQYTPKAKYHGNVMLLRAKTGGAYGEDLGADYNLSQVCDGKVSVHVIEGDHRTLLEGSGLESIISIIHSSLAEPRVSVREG

CC(=O)O[C@]1(C(C)=O)CC[C@H]2[C@@H]3C=C(Cl)C4=CC(=O)[C@@H]5C[C@@H]5[C@]4(C)[C@H]3CC[C@@]21C
active: [3] 50 µM | [4] 0.0078 µM
inactive: [1] | [2] | [5]

Oc1ccccc1O
not listed: [8]
inactive: all other assays above

CCN(CC)CCOc1ccc(C(=C(Cl)c2ccccc2)c2ccccc2)cc1
active: [6] 0.039 µM | [7] 0.0456 µM | [1] 0.0347 µM
inactive: all other assays above

Cc1cc(Cc2ccc(N)c(C)c2)ccc1N
active: [6] 0.458 µM | [8] 22.9 µM | [7] 13.2 µM | [1] 18.9 µM
inactive: [2] | [3] | [4] | [5]

O=C1OC(c2ccc(O)cc2)(c2ccc(O)cc2)c2ccccc21
inactive: [2] | [4] | [5]
active: [1] 2.39 µM | [3] 89.6 µM

NC=O
inactive: [2] | [3] | [4] | [5]

C=CCCCCCCCCCCCC
inactive: [2] | [3] | [4] | [5]

Cc1cc(SC2=C(O)C[C@@](CCc3ccc(N)cc3)(C(C)C)OC2=O)c(C(C)(C)C)cc1CO
inactive: [2] | [3] | [4] | [5]

CC(=O)S[C@H](C(=O)N[C@H]1Cc2ccccc2[C@H]2CCC[C@@H](C(=O)O)N2C1=O)C(C)C
inactive: [2] | [3] | [4] | [5]

CN(C)CCCN1c2ccccc2Sc2ccc(Cl)cc21
inactive: [2] | [4]
active: [3] 12.5 µM | [5] 50 µM

OCC(O)CO
inactive: [2] | [3] | [4] | [5]

C=CCc1ccc(OC)c(OC)c1
inactive: [2] | [3] | [4] | [5]

O=C(O)CC(O)(CC(=O)O)C(=O)O
inactive: [2] | [3] | [4] | [5]

NC1CCCCC1
inactive: [2] | [3] | [4] | [5]

COc1ccc(OC(F)(F)F)cc1CN[C@H]1CCCN[C@H]1c1ccccc1
inactive: [2] | [4]
active: [3] 83.9 µM | [5] 89.6 µM

C#CC(O)C(CC)CCCC (configuration not stated)
inactive: [2] | [3] | [4] | [5]

c1ccc2occc2c1
inactive: [2] | [3] | [4] | [5]

CSc1ccc(Oc2ccc(S(N)(=O)=O)cc2CN(C)C)cc1C
inactive: [2] | [4] | [5]
active: [3] 83.1 µM

CO[C@@H]1COCC[C@@H]1N[C@@H]1CC[C@@](C(=O)N2CCc3ncc(C(F)(F)F)cc3C2)(C(C)C)C1
inactive: [2] | [3] | [4] | [5]

CCCCCCCCCCCCCCCCO
inactive: [2] | [3] | [4] | [5]

CCCCCCC(CCCCCCCCCCC(=O)OCC(COC(C)=O)OC(C)=O)OC(C)=O (configuration not stated)
inactive: [2] | [3] | [4] | [5]

CC(C)c1cccc(C(C)C)c1
inactive: [2] | [3] | [4] | [5]

CCCC[C@H]1CN(CC2CCOCC2)C(=O)OC12CCN(C1(C)CCN(C(=O)c3c(C)ncnc3C)CC1)CC2
inactive: [2] | [3] | [4] | [5]

CC(=O)CC(c1ccccc1)c1c(O)c2ccccc2oc1=O (configuration not stated)
active: [3] 13.4 µM
inactive: [2] | [4] | [5]

CC(=O)OC1CC(C)OC(C)O1 (configuration not stated)
inactive: [2] | [3] | [4] | [5]

CCCCC(CC)COP(=O)(OCC(CC)CCCC)OCC(CC)CCCC (configuration not stated)
inactive: [2] | [3] | [4] | [5]

CC(C)c1cccc(C(C)C)c1NC(=O)NS(=O)(=O)c1cc(C(C)(C)O)co1
inactive: [2] | [3] | [4] | [5]

N[C@@H](Cc1c[nH]c2ccccc12)C(=O)O
inactive: [2] | [3] | [4] | [5]

CC1(C)C(=O)NC(=O)N1CO
inactive: [2] | [3] | [4] | [5]

CCCCC(CC)CO (configuration not stated)
active: [4] 59.8 µM
inactive: [2] | [3] | [5]

CC(=O)OCC(COC(C)=O)OC(C)=O
inactive: [2] | [3] | [4] | [5]

CN(C)C(=O)NC1(c2ccccc2)CCN(CC[C@@]2(c3ccc(F)c(F)c3)CN(C(=O)c3ccccc3)CCO2)CC1
inactive: [2] | [4] | [5]
active: [3] 29.5 µM

O=C1CCCCC1
inactive: [2] | [3] | [4] | [5]

O=C(O)c1[nH]n(-c2ccc(S(=O)(=O)O)cc2)c(=O)c1N=Nc1ccc(S(=O)(=O)O)cc1
inactive: [2] | [3] | [4] | [5]

CCCCCCCCCCCCCCOS(=O)(=O)O
inactive: [2] | [3] | [4] | [5]

Cc1occc(=O)c1O
inactive: [2] | [3] | [4] | [5]

O=C1O[C@H]([C@H](O)CO)C(O)=C1O
inactive: [2] | [3] | [4] | [5]

OCC(CO)n1cnc(-c2ccc(F)cc2)c1-c1ccnc(Oc2ccccc2)n1
inactive: [2] | [3] | [4] | [5]

CC(C)OC(=O)C(C)(C)Oc1ccc(C(=O)c2ccc(Cl)cc2)cc1
inactive: [2] | [4] | [5]

CCOCCOCCO
inactive: [2] | [3] | [4] | [5]
